# Test results published in PubChem BioAssay.
# Unmarked numbers belong to inactive results. The list shows a part of the results. The source made the active and inactive calls.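 How the source made its calls, unless noted: active means mean inhibition over 43.08%, the solvent-only control mean plus 3 SD; inactive means the rest.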
# Key:
# [1] = target: Nuclear receptor coactivator 3 (Homo sapiens) (UniProt Q9Y6Q9); assay: NCOA3 GAL4-fusion reporter inhibition – cell-based, luminescence, quadruplicate, confirmation (AID 588792); conditions: HEK293 GAL4-SRC3 luciferase reporter, at 3.6 µM, stronger effect = higher value;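 further: 0% = DMSO treated cells and 100% = gossypol at 36 µM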
# Chain of Nuclear receptor coactivator 3 (Homo sapiens) (Q9Y6Q9 whole entry, looked up, the tested form may be a part): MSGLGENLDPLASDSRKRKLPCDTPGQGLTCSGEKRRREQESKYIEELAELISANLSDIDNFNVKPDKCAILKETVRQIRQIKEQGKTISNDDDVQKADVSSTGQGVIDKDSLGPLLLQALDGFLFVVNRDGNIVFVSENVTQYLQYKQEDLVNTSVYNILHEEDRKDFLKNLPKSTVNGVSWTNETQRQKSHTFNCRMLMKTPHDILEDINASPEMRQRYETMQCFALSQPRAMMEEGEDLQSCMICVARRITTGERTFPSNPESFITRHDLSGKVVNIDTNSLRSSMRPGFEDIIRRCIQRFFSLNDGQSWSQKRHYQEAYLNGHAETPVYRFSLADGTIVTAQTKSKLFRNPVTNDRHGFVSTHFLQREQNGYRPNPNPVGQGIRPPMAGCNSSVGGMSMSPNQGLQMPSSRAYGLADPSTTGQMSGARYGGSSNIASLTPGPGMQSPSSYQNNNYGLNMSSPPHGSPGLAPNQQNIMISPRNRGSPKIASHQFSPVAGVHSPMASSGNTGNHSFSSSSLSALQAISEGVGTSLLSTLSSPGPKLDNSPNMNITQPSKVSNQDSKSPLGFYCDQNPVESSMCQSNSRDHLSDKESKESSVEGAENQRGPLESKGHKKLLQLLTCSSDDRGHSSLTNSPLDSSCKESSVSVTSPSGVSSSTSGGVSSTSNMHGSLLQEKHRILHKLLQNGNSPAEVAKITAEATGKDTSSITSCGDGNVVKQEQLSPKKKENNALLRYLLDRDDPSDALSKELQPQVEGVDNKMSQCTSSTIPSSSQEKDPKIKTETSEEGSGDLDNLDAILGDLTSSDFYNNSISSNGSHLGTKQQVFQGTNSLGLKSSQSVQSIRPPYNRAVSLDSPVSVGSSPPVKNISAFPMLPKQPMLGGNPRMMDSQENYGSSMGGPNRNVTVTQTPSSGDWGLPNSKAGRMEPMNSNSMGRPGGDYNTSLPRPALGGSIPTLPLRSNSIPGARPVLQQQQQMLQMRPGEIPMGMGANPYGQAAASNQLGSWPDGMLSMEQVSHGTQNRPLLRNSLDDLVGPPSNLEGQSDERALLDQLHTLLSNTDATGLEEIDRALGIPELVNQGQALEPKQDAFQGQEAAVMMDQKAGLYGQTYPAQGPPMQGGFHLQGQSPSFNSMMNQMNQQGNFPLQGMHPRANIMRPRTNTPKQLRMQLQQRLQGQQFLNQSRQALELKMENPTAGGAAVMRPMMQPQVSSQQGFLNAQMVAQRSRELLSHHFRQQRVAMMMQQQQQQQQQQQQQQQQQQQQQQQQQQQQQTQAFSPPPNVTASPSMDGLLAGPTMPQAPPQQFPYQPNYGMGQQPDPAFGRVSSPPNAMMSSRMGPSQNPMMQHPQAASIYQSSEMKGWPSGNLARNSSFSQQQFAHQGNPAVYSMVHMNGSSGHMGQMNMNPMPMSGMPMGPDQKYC
# [2] = system: transactivating tegument protein VP16 (Human herpesvirus 1), Gal4-VP16 luciferase reporter; assay: repression of VP16-driven luciferase reporter – cell-based, luminescence, high throughput, counter-screen for SRC3 inhibitor project (AID 588794; in the data active means inhibition above about 30%); conditions: mammalian cells, at 3.6 µM, stronger effect = higher value
# [3] = StAR promoter reporter inhibitors, counter-screen for LRH-1 inverse agonist project, cell-based, luminescence, high throughput (AID 651611; in the data active means inhibition above about 28%); conditions: StAR promoter luciferase reporter counterscreen, at 3.6 µM, stronger effect = higher value
# [4] = target: Nuclear receptor subfamily 5 group A member 2 (Homo sapiens) (UniProt O00482); assay: NR5A2 activity suppression in reporter cells – cell-based, luminescence, confirmation (AID 651613; in the data active means inhibition above about 42%;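 further: HEK293T cells co-transfected with LRH-1 and StAR promoter luciferase reporter; 0% = vehicle wells and 100% = parental cells lacking receptor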); conditions: cell-based LRH-1 luciferase reporter, inverse agonism; at 3.6 µM; stronger effect = higher value
# Chain of Nuclear receptor subfamily 5 group A member 2 (Homo sapiens) (O00482 whole entry, looked up): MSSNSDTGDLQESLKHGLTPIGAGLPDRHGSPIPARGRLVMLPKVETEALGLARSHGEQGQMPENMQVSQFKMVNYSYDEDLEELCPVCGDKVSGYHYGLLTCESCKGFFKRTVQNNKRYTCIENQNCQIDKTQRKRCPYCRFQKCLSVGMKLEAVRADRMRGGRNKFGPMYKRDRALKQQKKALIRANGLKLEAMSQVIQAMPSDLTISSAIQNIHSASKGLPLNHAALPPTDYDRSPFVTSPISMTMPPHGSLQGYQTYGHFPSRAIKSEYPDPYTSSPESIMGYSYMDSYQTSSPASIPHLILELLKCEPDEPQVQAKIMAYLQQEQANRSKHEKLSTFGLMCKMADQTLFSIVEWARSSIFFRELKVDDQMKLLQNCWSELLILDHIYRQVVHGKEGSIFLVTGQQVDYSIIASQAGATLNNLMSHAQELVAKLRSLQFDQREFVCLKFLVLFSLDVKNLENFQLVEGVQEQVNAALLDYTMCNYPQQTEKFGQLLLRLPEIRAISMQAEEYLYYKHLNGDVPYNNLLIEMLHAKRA
# [5] = target: Steroidogenic factor 1 (Homo sapiens) (UniProt Q13285); assay: inverse agonism at SF1 nuclear receptor – cell-based, luminescence, high throughput, counter-screen for LRH-1 inverse agonist project (AID 651614; in the data active means inhibition above about 44%;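 further: cells cotransfected with StAR promoter reporter and SF1 expression vector; 0% = vehicle on cells with receptor and 100% = vehicle on cells lacking receptor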); conditions: cell-based SF1 luciferase reporter, at 3.6 µM, stronger effect = higher value
# Chain of Steroidogenic factor 1 (Homo sapiens) (Q13285 whole entry, looked up, the tested form may be a part): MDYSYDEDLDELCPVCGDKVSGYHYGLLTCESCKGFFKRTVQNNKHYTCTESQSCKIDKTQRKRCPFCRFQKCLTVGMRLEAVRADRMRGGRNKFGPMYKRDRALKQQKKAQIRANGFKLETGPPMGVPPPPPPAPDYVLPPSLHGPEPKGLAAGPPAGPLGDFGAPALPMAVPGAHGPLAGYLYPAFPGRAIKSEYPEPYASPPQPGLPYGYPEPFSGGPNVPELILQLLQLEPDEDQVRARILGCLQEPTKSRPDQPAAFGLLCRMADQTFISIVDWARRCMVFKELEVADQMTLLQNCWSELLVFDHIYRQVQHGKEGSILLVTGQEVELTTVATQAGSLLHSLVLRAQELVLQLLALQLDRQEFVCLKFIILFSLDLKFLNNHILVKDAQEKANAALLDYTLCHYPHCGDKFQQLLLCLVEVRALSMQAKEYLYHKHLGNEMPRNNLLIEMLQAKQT
# [6] = compounds suppressing VP16-driven luciferase signal – cell-based, luminescence, high throughput, counter-screen for LRH-1 inverse agonist project (AID 651615; in the data active means inhibition above about 33%); conditions: Gal4-VP16 luciferase reporter cells, at 3.6 µM, stronger effect = higher value
# [7] = system: transactivating tegument protein VP16 (Human herpesvirus 1); assay: compounds suppressing VP16-driven luciferase signal – cell-based, luminescence, single concentration, counter-screen for SRC2 inhibitor project (AID 652007; in the data active means inhibition above about 36%); conditions: cell-based VP16 transactivation luciferase reporter, at 8.9 µM, stronger effect = higher value
# [8] = target: Nuclear receptor coactivator 2 (Homo sapiens) (UniProt Q15596); assay: inhibition of GAL4-SRC2 driven luciferase expression – cell-based, luminescence, HEK293, triplicate, confirmation (AID 652008;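 active means mean inhibition above 46.5%, the solvent-only control mean plus 3 SD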;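 further: 0% = DMSO-treated cells and 100% = Gossypol at 36 µM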); conditions: HEK293 GAL4-SRC2 luciferase reporter, at 8.9 µM, stronger effect = higher value
# Chain of Nuclear receptor coactivator 2 (Homo sapiens) (Q15596 whole entry, looked up, the tested form may be a part): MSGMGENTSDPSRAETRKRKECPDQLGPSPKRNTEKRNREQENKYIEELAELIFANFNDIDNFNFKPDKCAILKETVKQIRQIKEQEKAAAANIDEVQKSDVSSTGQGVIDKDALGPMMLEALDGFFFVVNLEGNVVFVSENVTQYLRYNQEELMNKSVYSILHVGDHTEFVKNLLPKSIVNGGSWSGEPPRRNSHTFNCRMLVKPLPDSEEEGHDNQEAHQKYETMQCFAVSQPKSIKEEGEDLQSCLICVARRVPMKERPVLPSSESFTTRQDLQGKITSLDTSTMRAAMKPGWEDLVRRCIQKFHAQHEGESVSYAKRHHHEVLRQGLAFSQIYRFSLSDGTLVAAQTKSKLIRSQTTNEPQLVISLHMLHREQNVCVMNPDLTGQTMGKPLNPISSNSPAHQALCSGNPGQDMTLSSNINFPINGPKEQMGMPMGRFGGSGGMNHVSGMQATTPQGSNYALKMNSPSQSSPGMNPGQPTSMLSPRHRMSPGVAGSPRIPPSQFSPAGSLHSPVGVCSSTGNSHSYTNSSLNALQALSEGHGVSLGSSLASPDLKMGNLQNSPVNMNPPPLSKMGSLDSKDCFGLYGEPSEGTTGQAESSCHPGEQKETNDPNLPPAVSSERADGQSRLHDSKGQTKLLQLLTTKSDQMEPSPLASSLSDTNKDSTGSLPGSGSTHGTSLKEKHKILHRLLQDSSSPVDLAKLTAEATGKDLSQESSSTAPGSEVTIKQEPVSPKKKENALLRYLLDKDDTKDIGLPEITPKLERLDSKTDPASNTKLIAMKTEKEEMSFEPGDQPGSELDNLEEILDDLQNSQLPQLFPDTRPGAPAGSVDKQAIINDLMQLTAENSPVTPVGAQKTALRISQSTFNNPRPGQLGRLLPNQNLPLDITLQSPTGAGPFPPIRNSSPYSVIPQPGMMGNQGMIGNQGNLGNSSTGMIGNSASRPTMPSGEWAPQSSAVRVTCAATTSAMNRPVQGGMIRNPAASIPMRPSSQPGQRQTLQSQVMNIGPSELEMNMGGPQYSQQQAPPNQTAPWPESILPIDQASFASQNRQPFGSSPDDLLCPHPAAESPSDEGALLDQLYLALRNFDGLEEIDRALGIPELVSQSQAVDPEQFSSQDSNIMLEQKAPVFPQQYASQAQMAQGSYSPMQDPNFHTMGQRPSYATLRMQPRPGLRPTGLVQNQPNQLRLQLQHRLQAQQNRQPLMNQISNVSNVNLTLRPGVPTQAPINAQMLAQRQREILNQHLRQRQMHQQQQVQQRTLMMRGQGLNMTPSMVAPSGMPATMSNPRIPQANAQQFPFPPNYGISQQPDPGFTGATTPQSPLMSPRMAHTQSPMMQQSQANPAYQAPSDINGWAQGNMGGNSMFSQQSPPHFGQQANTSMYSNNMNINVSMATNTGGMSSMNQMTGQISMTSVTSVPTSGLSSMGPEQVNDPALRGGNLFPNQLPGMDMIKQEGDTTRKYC
# [9] = VP16-driven transactivation reporter suppression – cell-based, luminescence, HEK293, counter-screen for COUP-TFII antagonist project (AID 687007; in the data active means inhibition above about 13%); conditions: HEK293 Gal4-VP16 luciferase reporter, at 8.5 µM, stronger effect = higher value
# [10] = target: COUP transcription factor 2 (Homo sapiens) (UniProt P24468); assay: retest of COUP-TFII reporter suppressors – cell-based, luciferase reporter, HEK293, triplicate, confirmation (AID 687008;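 active means mean inhibition over three repeats above a set limit taken from the earlier primary screen, cut at about 38% in these data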;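 further: 100% = cells given the luciferase reporter alone without the COUP-TF2 vector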); conditions: HEK293 NGFI-A luciferase reporter, luminescence; at 8.5 µM; stronger effect = higher value
# Chain of COUP transcription factor 2 (Homo sapiens) (P24468 whole entry, looked up): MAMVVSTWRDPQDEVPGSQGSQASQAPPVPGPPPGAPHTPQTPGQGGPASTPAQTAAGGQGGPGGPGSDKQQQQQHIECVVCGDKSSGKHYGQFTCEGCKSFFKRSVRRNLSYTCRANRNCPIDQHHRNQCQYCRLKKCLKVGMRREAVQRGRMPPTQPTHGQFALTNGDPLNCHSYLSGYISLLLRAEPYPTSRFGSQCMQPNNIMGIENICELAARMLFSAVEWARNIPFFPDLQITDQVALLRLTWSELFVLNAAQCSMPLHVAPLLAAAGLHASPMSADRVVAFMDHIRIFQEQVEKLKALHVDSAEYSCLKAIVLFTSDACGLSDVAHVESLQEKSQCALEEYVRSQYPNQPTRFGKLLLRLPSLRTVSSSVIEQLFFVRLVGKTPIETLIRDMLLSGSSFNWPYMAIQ
smiles,measurement,setting,value
CCCC(=O)NC(c1ccc(N(C)C)cc1)c1ccc2cccnc2c1O (stereo unspecified),inhibition,[1],78.2% (active)
same,inhibition,[2],77% (active)
same,inhibition,[3],91.9% (active)
same,inhibition,[4],104% (active)
same,inhibition,[5],91.3% (active)
same,inhibition,[6],89.2% (active)
O=C(Nc1ccc(F)cc1)Nc1cc(OCC(F)(F)F)cc(OCC(F)(F)F)c1,inhibition,[1],17%
same,inhibition,[2],29.6% (active)
same,inhibition,[3],53.8% (active)
same,inhibition,[4],98.5% (active)
same,inhibition,[5],75.6% (active)
same,inhibition,[6],78% (active)
C[n+]1c2n(c3ccccc31)N=C(c1ccc(-c3ccccc3)cc1)CS2,inhibition,[1],36.6%
same,inhibition,[2],52.8% (active)
same,inhibition,[3],32.7% (active)
same,inhibition,[4],87.7% (active)
same,inhibition,[5],78.2% (active)
same,inhibition,[6],72.8% (active)
COc1ccc(COC(=O)C2=C(C)NC(=O)NC2c2ccc(F)cc2)cc1 (stereo unspecified),inhibition,[1],34.1%
same,inhibition,[2],28.1%
same,inhibition,[7],10.2%
same,inhibition,[8],31.4%
O=C(O)CCn1c(O)c(C=C2N=c3ccccc3=N2)sc1=S,inhibition,[1],12.5%
same,inhibition,[2],13.2%
same,inhibition,[7],34.1%
same,inhibition,[8],72.1% (active)
Cc1nc([N+](=O)[O-])c(Sc2nc3ccccc3[nH]2)n1Cc1ccccc1,inhibition,[1],16.1%
same,inhibition,[2],6.02%
same,inhibition,[7],-3.82%
same,inhibition,[8],32.5%
Cc1nn(C)cc1C(C)NC(=O)c1cc(COc2cccc3cnccc23)on1 (stereo unspecified),inhibition,[1],18.6%
same,inhibition,[2],24.9%
same,inhibition,[7],-5.71%
same,inhibition,[8],33.3%
CC[n+]1cc(C)ccc1/C=C/c1ccc(N(C)C)cc1,inhibition,[1],45.1% (active)
same,inhibition,[2],58.8% (active)
same,inhibition,[3],57% (active)
same,inhibition,[4],91.7% (active)
same,inhibition,[5],85.7% (active)
same,inhibition,[6],80% (active)
same,inhibition,[9],-0.96%
same,inhibition,[10],62.6% (active)
COc1ccc(OCC(=O)N/N=C/c2ccc(O[C@@H]3O[C@H](CO)[C@@H](O)[C@H](O)[C@H]3O)cc2)cc1,inhibition,[1],20.5%
same,inhibition,[2],60.1% (active)
same,inhibition,[4],64.5% (active)
same,inhibition,[5],72.1% (active)
Cc1cc(C)cc(OCC(=O)NCC2CCCO2)c1 (stereo unspecified),inhibition,[1],18.4%
same,inhibition,[2],-9.18%
same,inhibition,[7],-1.96%
same,inhibition,[8],28.9%
CC[C@@]1(O)C(=O)OCc2c1cc1n(c2=O)Cc2cc3c(CN(C)C)c(O)ccc3nc2-1,inhibition,[1],89.8% (active)
same,inhibition,[2],53.2% (active)
same,inhibition,[4],99.7% (active)
same,inhibition,[5],85.7% (active)
same,inhibition,[7],32.9%
same,inhibition,[8],46%
O=C(Nc1ccc(OCC(=O)N2CCOCC2)cc1)c1cncc(Br)c1,inhibition,[1],29.6%
same,inhibition,[2],23%
same,inhibition,[7],3.8%
same,inhibition,[8],26.1%
CCc1ccc(/C=C/C(=O)c2c(C)cc(C)[nH]c2=O)cc1,inhibition,[1],55.5% (active)
same,inhibition,[2],50.1% (active)
same,inhibition,[7],17.5%
same,inhibition,[8],40.1%
Cc1ccc(C(=O)NNC(=O)CCCN2C(=O)/C(=C/c3ccccc3Cl)SC2=S)cc1,inhibition,[1],20.4%
same,inhibition,[2],21.8%
same,inhibition,[7],53.4% (active)
same,inhibition,[8],60.2% (active)
Cc1ccc(-n2nc3c(=O)n(C(C)C(=O)NCCC4=CCCCC4)nc(C)c3c2C)cc1 (stereo unspecified),inhibition,[1],22.9%
same,inhibition,[2],47.1% (active)
same,inhibition,[7],3.1%
same,inhibition,[8],29.1%
COC(=O)c1c(C)n(-c2ccc(OC)cc2)c2ccc(O)cc12,inhibition,[1],41.4%
same,inhibition,[2],24.1%
same,inhibition,[7],-4.83%
same,inhibition,[8],28.1%
O=C(NC(CSCc1ccccc1)C(=O)N/N=C/c1ccc(O)cc1O)c1ccc([N+](=O)[O-])cc1 (stereo unspecified),inhibition,[1],31.7%
same,inhibition,[2],34.8% (active)
same,inhibition,[7],-26.8%
same,inhibition,[8],8.58%
O=C(/C=C\Nc1ccc2c(c1)OCO2)c1ccccn1,inhibition,[1],22.5%
same,inhibition,[2],14.7%
same,inhibition,[7],29.3%
same,inhibition,[8],62% (active)
Cc1nc([N+](=O)[O-])c(Sc2nc3ccccc3n2C)n1Cc1ccccc1,inhibition,[1],30.1%
same,inhibition,[2],13.4%
same,inhibition,[7],31.9%
same,inhibition,[8],46.5%
CCCCCCC[N+](CC)(CC)CCCCc1ccc(Cl)cc1,inhibition,[1],22.1%
same,inhibition,[2],28.2%
same,inhibition,[4],79% (active)
same,inhibition,[5],66.2% (active)
COc1ccc(C(=O)Nc2ccc(C)cn2)c(OC)c1,inhibition,[1],-0.48%
same,inhibition,[2],-4.91%
same,inhibition,[7],23.7%
same,inhibition,[8],49.8% (active)
O=c1cc(CCl)nc(Cc2c(Cl)cccc2Cl)[nH]1,inhibition,[1],21.2%
same,inhibition,[2],-8.27%
same,inhibition,[7],16.8%
same,inhibition,[8],54.1% (active)
O=C1Cc2c([nH]c3ccc([N+](=O)[O-])cc23)-c2ccccc2N1,inhibition,[1],91.9% (active)
same,inhibition,[2],88.9% (active)
same,inhibition,[7],23.5%
same,inhibition,[8],51% (active)
COc1cccc(F)c1C(C[N+](=O)[O-])c1c(N)n(C)c(=O)n(C)c1=O (stereo unspecified),inhibition,[1],42.5%
same,inhibition,[2],24.4%
same,inhibition,[7],14.7%
same,inhibition,[8],28.2%
Cc1ccc(NC(=O)c2ccccc2NS(=O)(=O)c2ccc(F)cc2)cc1S(=O)(=O)N1CCCCC1,inhibition,[1],12.2%
same,inhibition,[2],24%
same,inhibition,[7],10.3%
same,inhibition,[8],27.6%
COC(=O)c1ccc2c(=O)n(CCCCCC(=O)O)c(=S)[nH]c2c1,inhibition,[1],16.4%
same,inhibition,[2],15.1%
same,inhibition,[7],6.79%
same,inhibition,[8],32.2%
O=S(=O)(/C(=C/c1ccc(C(F)(F)F)cc1)c1nc2ccccc2[nH]1)c1ccccc1,inhibition,[1],61.5% (active)
same,inhibition,[2],58.3% (active)
same,inhibition,[7],71.8% (active)
same,inhibition,[8],30.6%
CCCCn1c(CCl)nc2cc(S(=O)(=O)N3CCOCC3)ccc21,inhibition,[1],71.6% (active)
same,inhibition,[2],34.6% (active)
same,inhibition,[7],22%
same,inhibition,[8],64.1% (active)
O=C(Cc1ccc(Cl)cc1)c1c[nH]c(C(=O)NCc2cccnc2)c1,inhibition,[1],95.9% (active)
same,inhibition,[2],56% (active)
same,inhibition,[7],93.5% (active)
same,inhibition,[8],95.2% (active)
COc1ccc(C(=O)C(CCC(CNC(C)(C)C)C(=O)c2ccc(OC)cc2)CNC(C)(C)C)cc1 (stereo unspecified),inhibition,[1],-9.42%
same,inhibition,[2],4.54%
same,inhibition,[7],10.4%
same,inhibition,[8],20.1%
Cc1c(/C(O)=C2\C(=O)C(=O)N(CCN(C)C)C2c2ccccc2)cnn1-c1ccccc1 (stereo unspecified),inhibition,[1],15.8%
same,inhibition,[2],-3.19%
same,inhibition,[7],-15.3%
same,inhibition,[8],10.1%
CCOC(=O)c1c(C)nn(-c2ccc(NC(=O)/C=C/C(=O)O)cc2)c1C,inhibition,[1],10.7%
same,inhibition,[2],-2.88%
same,inhibition,[7],8.16%
same,inhibition,[8],62.7% (active)
Cc1ccc(/C=C2\SC(=S)N(CCCC(=O)Nc3ccc(O)cc3)C2=O)cc1,inhibition,[1],18.4%
same,inhibition,[2],10.3%
same,inhibition,[7],36.9% (active)
same,inhibition,[8],69.4% (active)
Cc1cc2nccc(-c3ccncc3)n2n1,inhibition,[1],38.2%
same,inhibition,[2],22.4%
same,inhibition,[7],3.85%
same,inhibition,[8],33.4%
Cc1ccccc1C(=O)N/N=C/c1ccc([N+](=O)[O-])s1,inhibition,[1],6.45%
same,inhibition,[2],8.35%
same,inhibition,[3],46.1% (active)
same,inhibition,[4],73.2% (active)
same,inhibition,[5],65% (active)
same,inhibition,[6],24.8%
same,inhibition,[7],64.2% (active)
same,inhibition,[8],63.1% (active)
O=C(c1ccc(S(=O)(=O)c2ccc(F)cc2)c([N+](=O)[O-])c1)N1CCCCCC1,inhibition,[1],11.4%
same,inhibition,[2],18.9%
same,inhibition,[7],15.7%
same,inhibition,[8],29.9%
Cc1nnc(SC(=O)N2c3ccccc3Sc3ccccc32)s1,inhibition,[1],80.8% (active)
same,inhibition,[2],28.2%
same,inhibition,[7],37.9% (active)
same,inhibition,[8],60.4% (active)
Cc1cccc(CN2CCN(C(=O)CCl)CC2)c1,inhibition,[1],31.7%
same,inhibition,[2],18.2%
same,inhibition,[7],38% (active)
same,inhibition,[8],33.5%
Cc1cccc(C)c1NS(=O)(=O)c1ccc(-c2cnc(C3CC3)o2)cc1,inhibition,[1],43.2% (active)
same,inhibition,[2],15.3%
same,inhibition,[7],2.97%
same,inhibition,[8],17.2%
Cc1ccccc1Nc1nc(N)nc(CCl)n1,inhibition,[1],22.9%
same,inhibition,[2],0.42%
same,inhibition,[7],-11.3%
same,inhibition,[8],52.5% (active)
Cc1ccc(CSC(Nc2ccc(F)cc2)=C(C#N)C#N)cc1,inhibition,[1],4.71%
same,inhibition,[2],28.5%
same,inhibition,[3],19.4%
same,inhibition,[4],59.8% (active)
same,inhibition,[5],59.9% (active)
same,inhibition,[6],45% (active)
same,inhibition,[7],12.8%
same,inhibition,[8],31.9%
CC(=O)Nc1ccc(NC2=C/C(=N/S(=O)(=O)c3cccs3)c3ccccc3C2=O)cc1,inhibition,[1],3.29%
same,inhibition,[2],9.98%
same,inhibition,[7],9.81%
same,inhibition,[8],49.5% (active)
COc1ccc(Cc2nnc(N/N=C/c3ccc(O)cc3)[nH]c2=O)cc1OC,inhibition,[1],84.4% (active)
same,inhibition,[2],81% (active)
same,inhibition,[7],33.1%
same,inhibition,[8],50.5% (active)
Cc1ccc(C2=NN(C(=O)CCl)C(c3ccco3)C2)o1 (stereo unspecified),inhibition,[1],38.2%
same,inhibition,[2],7.74%
same,inhibition,[7],15.3%
same,inhibition,[8],51.2% (active)
O=C(N[C@@H](Cc1ccccc1)C(=O)CCl)OCc1ccccc1,inhibition,[1],31.5%
same,inhibition,[2],40.4% (active)
same,inhibition,[7],64.2% (active)
same,inhibition,[8],69.3% (active)
Cc1ccc(-n2nnnc2Sc2ccc(S(=O)(=O)NCCN(C)C)cc2[N+](=O)[O-])cc1,inhibition,[1],33.8%
same,inhibition,[2],35.9% (active)
same,inhibition,[7],18.6%
same,inhibition,[8],31.4%
CCOc1ccc(CC(=O)Nc2ccc(NC(=O)c3ccco3)cc2)cc1OCC,inhibition,[1],64% (active)
same,inhibition,[2],-14.3%
same,inhibition,[7],7.03%
same,inhibition,[8],41.9%
COc1ccc(COC(=O)C2=C(C)NC(=O)NC2c2ccc(OC)cc2)cc1 (stereo unspecified),inhibition,[1],11.2%
same,inhibition,[2],20.8%
same,inhibition,[7],12%
same,inhibition,[8],33%
Cc1ccc(-n2c(-c3ccc(Cl)cc3)c[n+]3c2CCC3)cc1,inhibition,[1],16.1%
same,inhibition,[2],21.9%
same,inhibition,[7],13.4%
same,inhibition,[8],18.6%
